This is an account of results in publication PMC7862700, “An all-to-all approach to the identification of sequence-specific readers for epigenetic DNA modifications on cytosine”.

Common to all, as to test: DAPPL (digital affinity profiling via proximity ligation, sequencing); 10 mM Tris-HCl pH 7.5, 50 mM NaCl, 1 mM DTT, 4% glycerol, room temperature, 30 min; GST-TFs on glutathione beads, 16-mer random dsDNA library, 0.1% formaldehyde crosslink after washing; high values mean tight binding
Settings in all cases: protein: recombinant; tags: N-terminal GST; dsDNA, one strand shown

Test [1] deals with T1, FLI1 (Homo sapiens, UniProt Q01543 1-452).
T1 sequence: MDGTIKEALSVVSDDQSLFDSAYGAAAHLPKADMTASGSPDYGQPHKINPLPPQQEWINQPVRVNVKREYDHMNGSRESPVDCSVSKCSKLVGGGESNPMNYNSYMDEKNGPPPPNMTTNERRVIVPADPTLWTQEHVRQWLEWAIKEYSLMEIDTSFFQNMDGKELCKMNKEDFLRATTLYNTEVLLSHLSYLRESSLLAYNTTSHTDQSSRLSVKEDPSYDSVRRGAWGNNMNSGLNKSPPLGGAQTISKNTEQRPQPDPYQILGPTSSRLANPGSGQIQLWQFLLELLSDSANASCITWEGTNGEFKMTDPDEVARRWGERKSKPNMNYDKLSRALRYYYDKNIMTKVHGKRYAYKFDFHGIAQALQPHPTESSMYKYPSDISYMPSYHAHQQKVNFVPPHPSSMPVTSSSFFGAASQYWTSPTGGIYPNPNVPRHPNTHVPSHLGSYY
Put shortly: (§1)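 Beads coated with glutathione captured GST-fused human transcription factors that had been expressed in yeast, and the factors were then given DNA barcodes and pooled with a tag-only sample. The pools were incubated with 200 nmole of a random double-stranded 16-mer DNA library in Tris/NaCl/DTT/glycerol buffer for 30 min at room temperature, washed, crosslinked with 0.1% formaldehyde and proximity-ligated with BsaI/T4 ligase at 37 °C for 1 h. PCR amplification and Illumina NextSeq500 sequencing came last. Binding signal is each hexamer's read frequency for a factor divided by its frequency for the tag-only sample.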

Test [2] concerns the target T2, ELK1 (Homo sapiens, UniProt P19419 1-428).
T2 sequence: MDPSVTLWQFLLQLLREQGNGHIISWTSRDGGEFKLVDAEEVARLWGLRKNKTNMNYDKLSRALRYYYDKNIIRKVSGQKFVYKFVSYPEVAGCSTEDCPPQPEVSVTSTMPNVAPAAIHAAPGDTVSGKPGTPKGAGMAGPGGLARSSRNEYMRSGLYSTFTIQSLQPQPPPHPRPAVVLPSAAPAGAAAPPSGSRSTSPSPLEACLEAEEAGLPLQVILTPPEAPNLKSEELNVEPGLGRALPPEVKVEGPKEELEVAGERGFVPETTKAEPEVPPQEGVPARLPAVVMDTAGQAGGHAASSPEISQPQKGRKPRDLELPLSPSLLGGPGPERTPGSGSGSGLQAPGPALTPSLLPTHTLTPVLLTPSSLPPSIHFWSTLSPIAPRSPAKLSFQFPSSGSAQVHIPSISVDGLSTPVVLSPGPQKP
Put shortly: as §1

The target of test [3] is T3, GABPA (Homo sapiens, UniProt Q06546 1-454).
T3 sequence: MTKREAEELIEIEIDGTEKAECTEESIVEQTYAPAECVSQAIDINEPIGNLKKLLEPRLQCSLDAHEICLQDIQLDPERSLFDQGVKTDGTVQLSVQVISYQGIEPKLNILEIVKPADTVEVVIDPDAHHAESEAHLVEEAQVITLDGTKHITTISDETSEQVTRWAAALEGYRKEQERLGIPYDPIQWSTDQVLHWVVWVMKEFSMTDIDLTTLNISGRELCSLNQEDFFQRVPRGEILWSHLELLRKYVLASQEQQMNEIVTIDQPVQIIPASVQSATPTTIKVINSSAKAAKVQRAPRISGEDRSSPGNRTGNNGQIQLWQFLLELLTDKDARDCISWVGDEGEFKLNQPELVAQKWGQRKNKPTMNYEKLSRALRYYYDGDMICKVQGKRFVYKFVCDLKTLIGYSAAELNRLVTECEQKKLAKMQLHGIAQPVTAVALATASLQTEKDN
In short, it runs like this:
as §1

Test [4] deals with T4, ERG (Homo sapiens, UniProt P11308 1-479).
T4 sequence: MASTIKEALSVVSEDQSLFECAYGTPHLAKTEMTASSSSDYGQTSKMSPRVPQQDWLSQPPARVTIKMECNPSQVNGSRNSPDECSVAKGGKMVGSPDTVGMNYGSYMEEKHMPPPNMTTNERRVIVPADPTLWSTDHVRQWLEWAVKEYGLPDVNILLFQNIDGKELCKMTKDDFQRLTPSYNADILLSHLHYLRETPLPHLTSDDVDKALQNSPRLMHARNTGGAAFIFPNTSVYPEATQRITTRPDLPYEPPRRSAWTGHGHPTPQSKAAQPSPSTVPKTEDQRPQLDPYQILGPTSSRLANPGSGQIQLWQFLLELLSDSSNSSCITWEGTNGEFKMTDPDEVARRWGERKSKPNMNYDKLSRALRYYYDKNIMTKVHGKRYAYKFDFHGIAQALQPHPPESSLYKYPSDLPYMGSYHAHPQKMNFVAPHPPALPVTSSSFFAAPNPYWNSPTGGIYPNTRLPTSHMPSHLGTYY
Put shortly:
as §1

The target in test [5] is ELF1 (Homo sapiens, UniProt P32519 1-619). In short, it runs like this: as §1
Chain of ELF1 (P32519 whole entry): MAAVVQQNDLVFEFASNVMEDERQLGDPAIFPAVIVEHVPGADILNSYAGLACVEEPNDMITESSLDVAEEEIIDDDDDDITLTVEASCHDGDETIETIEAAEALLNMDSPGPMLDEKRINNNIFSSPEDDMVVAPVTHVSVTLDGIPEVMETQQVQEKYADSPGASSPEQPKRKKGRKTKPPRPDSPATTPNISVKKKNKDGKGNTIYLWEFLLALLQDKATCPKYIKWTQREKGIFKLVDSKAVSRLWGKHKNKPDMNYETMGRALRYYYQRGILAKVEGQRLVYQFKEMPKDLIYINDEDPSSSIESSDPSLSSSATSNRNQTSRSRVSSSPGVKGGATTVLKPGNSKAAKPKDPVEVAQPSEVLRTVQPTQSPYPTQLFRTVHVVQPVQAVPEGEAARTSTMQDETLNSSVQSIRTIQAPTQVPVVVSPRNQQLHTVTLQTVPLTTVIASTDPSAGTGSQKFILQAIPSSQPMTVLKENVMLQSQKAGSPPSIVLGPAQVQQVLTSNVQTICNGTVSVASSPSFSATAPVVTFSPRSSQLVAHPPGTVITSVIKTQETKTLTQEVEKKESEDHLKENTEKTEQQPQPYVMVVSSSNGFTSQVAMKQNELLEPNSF
Test [6] deals with T5, EHF (Homo sapiens, UniProt Q9NZC4 1-300).
T5 sequence: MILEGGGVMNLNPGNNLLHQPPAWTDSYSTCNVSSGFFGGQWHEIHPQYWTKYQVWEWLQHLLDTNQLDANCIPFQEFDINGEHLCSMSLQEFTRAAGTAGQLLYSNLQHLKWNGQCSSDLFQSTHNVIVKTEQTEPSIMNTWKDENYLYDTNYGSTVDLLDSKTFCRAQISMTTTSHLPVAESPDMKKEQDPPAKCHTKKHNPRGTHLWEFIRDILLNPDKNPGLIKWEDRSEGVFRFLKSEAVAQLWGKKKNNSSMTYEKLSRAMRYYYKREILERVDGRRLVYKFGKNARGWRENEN
In short, it runs like this: as §1

Test [7] concerns the target SPI1 (Homo sapiens, UniProt P17947 1-270). Put shortly:
as §1

Test [8] concerns the target SPIB (Homo sapiens, UniProt Q01892 1-262). In short, it runs like this:
as §1

Test [9] has as its target T6, ELK3 (Homo sapiens, UniProt P41970 1-407).
T6 sequence: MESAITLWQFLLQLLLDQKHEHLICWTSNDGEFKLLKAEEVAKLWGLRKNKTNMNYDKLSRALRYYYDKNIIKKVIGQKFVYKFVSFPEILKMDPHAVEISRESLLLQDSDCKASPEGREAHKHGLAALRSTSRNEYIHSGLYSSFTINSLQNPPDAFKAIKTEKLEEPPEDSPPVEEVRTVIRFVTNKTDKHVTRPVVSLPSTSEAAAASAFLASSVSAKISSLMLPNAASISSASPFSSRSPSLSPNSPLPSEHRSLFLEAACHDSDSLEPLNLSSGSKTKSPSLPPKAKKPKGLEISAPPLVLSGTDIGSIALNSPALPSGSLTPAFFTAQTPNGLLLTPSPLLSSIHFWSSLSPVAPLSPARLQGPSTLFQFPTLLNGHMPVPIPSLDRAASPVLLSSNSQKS
In short, it runs like this:
as §1

Test [10] concerns the target T7, FEV (Homo sapiens, UniProt Q99581 1-238).
T7 sequence: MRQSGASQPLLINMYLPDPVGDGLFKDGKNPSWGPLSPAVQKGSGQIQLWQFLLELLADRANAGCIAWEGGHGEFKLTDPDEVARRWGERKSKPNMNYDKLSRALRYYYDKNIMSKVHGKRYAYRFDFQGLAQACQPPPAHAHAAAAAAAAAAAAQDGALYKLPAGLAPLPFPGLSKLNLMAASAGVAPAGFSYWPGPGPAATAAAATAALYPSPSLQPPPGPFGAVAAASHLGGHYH
Put shortly:
as §1

The target in test [11] is ETV5 (Homo sapiens, UniProt P41161 1-510). In short, it runs like this: as §1
Chain of ETV5 (P41161 whole entry): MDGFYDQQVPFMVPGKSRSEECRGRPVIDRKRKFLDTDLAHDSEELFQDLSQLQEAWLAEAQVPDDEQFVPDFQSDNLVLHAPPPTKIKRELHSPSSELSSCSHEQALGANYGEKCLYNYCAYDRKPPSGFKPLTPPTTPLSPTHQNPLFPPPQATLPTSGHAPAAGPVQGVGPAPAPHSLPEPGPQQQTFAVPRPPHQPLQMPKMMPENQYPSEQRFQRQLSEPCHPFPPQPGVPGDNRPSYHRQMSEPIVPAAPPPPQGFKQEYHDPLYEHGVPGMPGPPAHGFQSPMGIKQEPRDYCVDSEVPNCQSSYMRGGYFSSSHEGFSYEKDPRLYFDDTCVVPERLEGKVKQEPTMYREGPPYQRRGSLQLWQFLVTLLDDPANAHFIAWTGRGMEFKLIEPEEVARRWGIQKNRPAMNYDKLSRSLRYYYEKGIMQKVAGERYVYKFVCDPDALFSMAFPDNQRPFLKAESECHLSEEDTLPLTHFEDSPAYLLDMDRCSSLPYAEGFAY
Test [12] deals with ELF4 (Homo sapiens, UniProt Q99607 1-663). Put shortly:
as §1

For test [13], the target named is ETV1 (Homo sapiens, UniProt P50549 1-477). Put shortly: as §1
Chain of ETV1 (P50549 whole entry): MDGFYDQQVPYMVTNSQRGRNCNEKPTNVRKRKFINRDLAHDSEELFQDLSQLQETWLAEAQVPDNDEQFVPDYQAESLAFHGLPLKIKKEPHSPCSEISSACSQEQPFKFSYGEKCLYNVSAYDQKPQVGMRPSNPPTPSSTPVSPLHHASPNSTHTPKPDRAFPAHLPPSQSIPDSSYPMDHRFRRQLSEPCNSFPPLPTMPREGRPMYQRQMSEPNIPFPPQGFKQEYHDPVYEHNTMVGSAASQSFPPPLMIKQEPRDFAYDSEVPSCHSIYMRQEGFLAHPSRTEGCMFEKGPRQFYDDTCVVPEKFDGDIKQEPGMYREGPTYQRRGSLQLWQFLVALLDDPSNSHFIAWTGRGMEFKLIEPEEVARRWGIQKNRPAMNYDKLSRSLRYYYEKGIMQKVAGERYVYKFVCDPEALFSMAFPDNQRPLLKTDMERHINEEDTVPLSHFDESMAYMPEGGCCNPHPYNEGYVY
Test [14] deals with T8, ERF (Homo sapiens, UniProt P50548 1-548).
T8 sequence: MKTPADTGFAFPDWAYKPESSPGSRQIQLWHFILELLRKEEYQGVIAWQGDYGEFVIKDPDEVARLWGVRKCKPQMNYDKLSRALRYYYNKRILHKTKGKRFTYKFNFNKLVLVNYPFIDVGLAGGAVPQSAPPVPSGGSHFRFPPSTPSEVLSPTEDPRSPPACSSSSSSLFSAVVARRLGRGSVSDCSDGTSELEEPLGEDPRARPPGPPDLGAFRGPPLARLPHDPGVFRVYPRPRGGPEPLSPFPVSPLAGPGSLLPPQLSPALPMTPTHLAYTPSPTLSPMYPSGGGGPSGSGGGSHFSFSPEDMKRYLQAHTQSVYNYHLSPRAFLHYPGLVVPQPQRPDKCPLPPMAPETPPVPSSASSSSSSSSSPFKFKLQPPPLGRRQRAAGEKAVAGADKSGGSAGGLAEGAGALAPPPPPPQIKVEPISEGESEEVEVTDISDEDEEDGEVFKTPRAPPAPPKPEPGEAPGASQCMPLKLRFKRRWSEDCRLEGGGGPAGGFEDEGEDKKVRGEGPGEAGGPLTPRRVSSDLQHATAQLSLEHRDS
Put shortly:
as §1

Test [15] concerns the target T9, ETV3L (Homo sapiens, UniProt Q6ZN32 1-361).
T9 sequence: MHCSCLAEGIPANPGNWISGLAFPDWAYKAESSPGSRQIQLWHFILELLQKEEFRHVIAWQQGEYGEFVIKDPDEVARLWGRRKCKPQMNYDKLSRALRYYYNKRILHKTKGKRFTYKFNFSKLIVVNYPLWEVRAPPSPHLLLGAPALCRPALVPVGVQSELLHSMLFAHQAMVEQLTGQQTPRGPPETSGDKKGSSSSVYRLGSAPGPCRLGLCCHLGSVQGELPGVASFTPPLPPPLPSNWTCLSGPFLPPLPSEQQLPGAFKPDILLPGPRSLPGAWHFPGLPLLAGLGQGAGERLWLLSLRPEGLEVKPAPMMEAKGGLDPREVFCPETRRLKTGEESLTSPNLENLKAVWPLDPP
In short, it runs like this: as §1

The target of test [16] is T10, ETS2 (Homo sapiens, UniProt P15036 1-469).
T10 sequence: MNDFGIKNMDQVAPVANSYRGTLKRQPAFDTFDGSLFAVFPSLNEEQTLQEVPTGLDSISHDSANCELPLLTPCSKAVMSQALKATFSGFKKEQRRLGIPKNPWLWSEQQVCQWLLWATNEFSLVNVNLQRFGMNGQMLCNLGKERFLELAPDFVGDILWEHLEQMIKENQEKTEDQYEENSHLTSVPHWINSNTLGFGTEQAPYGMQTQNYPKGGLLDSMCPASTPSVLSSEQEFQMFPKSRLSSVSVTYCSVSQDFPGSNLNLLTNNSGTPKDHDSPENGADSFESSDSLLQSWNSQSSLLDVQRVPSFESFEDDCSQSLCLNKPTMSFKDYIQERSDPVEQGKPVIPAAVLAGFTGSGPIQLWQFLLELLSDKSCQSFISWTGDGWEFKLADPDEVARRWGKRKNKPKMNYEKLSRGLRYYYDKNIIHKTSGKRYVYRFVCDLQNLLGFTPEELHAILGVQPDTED
In short, it runs like this: as §1

The target in test [17] is T11, ELF5 (Homo sapiens, UniProt Q9UKW6-2 1-255).
T11 sequence: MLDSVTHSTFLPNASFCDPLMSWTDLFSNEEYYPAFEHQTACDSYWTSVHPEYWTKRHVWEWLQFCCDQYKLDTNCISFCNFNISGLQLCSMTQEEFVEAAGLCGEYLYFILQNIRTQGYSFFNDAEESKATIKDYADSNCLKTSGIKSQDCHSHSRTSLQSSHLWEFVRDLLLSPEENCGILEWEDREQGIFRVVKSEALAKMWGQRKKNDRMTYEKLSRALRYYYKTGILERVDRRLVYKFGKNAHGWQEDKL
In short, it runs like this:
as §1

Test [18] has as its target T12, ETV3 (Homo sapiens, UniProt P41162-2 1-143).
T12 sequence: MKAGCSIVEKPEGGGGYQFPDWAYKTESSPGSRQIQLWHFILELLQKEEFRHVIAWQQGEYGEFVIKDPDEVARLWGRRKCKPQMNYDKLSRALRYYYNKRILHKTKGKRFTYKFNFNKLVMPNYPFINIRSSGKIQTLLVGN
In short, it runs like this: as §1

Test [19] concerns the target ETV6 (Homo sapiens, UniProt P41212 1-452). In short, it runs like this: as §1

Chain of SPIB (Q01892 whole entry): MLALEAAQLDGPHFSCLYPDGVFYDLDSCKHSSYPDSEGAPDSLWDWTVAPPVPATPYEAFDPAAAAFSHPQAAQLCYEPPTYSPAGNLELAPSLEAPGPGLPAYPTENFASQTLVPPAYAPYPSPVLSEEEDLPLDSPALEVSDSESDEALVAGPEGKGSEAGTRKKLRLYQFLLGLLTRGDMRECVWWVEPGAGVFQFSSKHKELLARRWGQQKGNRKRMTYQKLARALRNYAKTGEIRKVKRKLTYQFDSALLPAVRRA
Chain of ELF4 (Q99607 whole entry): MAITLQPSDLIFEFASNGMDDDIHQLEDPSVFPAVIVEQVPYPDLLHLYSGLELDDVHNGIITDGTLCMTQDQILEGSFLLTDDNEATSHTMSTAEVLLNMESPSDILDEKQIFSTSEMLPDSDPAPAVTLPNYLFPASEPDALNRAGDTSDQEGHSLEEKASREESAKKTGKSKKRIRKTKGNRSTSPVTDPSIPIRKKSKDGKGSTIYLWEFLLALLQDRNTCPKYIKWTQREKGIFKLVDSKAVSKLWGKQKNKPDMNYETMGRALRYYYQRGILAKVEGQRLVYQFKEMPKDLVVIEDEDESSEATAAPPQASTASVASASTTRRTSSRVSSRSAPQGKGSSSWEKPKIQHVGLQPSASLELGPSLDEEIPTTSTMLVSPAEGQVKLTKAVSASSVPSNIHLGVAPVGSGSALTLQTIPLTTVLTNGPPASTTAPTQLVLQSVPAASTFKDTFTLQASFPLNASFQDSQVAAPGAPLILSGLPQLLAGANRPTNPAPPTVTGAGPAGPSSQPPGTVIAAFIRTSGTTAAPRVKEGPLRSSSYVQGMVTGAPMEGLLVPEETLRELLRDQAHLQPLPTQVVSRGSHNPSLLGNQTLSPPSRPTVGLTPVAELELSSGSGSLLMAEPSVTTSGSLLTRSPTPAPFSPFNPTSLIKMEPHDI
Chain of ETV6 (P41212 whole entry): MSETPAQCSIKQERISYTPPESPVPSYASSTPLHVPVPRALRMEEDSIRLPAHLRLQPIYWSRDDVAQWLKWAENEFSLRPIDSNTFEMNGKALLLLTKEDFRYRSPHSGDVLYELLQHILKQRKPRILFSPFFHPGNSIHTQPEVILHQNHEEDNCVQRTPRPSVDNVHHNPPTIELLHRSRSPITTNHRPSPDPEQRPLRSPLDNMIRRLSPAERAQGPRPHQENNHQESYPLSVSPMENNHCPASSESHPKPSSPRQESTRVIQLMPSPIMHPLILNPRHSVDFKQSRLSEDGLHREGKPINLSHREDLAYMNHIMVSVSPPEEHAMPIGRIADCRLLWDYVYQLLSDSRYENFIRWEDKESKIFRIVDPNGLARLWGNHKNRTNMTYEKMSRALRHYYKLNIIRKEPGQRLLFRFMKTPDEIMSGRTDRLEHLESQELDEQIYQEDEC

With CATTGT, the binding signal in test [1] was 1.2 fold enrichment (6-mer frequency, TF over GST control); in test [2] it was 1.14 fold enrichment (6-mer frequency, TF over GST control); in test [3] it was 1.19 fold enrichment (6-mer frequency, TF over GST control); in [4], 1.12 fold enrichment (6-mer frequency, TF over GST control); in [5], 1.1 fold enrichment (6-mer frequency, TF over GST control); in test [6], 1.14 fold enrichment (6-mer frequency, TF over GST control). Besides, the binding signal in test [7] is 1.04 fold enrichment (6-mer frequency, TF over GST control); in [8] it was 1.04 fold enrichment (6-mer frequency, TF over GST control); in [9], 1.08 fold enrichment (6-mer frequency, TF over GST control); in [10] it was 1.09 fold enrichment (6-mer frequency, TF over GST control); in test [11], 1.19 fold enrichment (6-mer frequency, TF over GST control); in test [12] it was 1.14 fold enrichment (6-mer frequency, TF over GST control). Moreover, the binding signal in test [13] is 1.14 fold enrichment (6-mer frequency, TF over GST control); in test [14] it was 1.12 fold enrichment (6-mer frequency, TF over GST control); in [15] it was 1.19 fold enrichment (6-mer frequency, TF over GST control); in test [16], 1.07 fold enrichment (6-mer frequency, TF over GST control); in test [17], 1.1 fold enrichment (6-mer frequency, TF over GST control); in [18], 1.16 fold enrichment (6-mer frequency, TF over GST control). Also, the binding signal in test [19] is 1.15 fold enrichment (6-mer frequency, TF over GST control).
